Compound activity as filed in PubChem.
An excerpt weighted towards active compounds, which were near 12% of everything screened.
JMJD2A Tudor: blocks the human JMJD2A Tudor domain; AlphaScreen JMJD2A-Tudor / H3K4me3 peptide binding; Potency, µM (top dose mostly 114 µM), without a hit: top-dose activity change, negative = inhibition, hits mostly inhibitors; 390,000 tested, 4.4% active; AID 504339; also: potency is read from the fitted curve at half-maximal effect; % is scaled to controls: 0 for no effect and ±100 for the full control effect; nearly all actives have a fitted effect of over 50% in size
PLK1 PBD inh: PLK1 (human) polo-box domain binding inhibition | Plk1 PBD binding of FITC phosphopeptide, fluorescence polarization | Potency, µM, for the others: max response, negative = inhibition, most hits filed as inhibitors | P53350 | 360,000 tested, 2.8% active; also: potency is read from the fitted curve at half-maximal effect; series mostly up to about 57 µM; % is scaled to controls: 0 for no effect and ±100 for the full control effect; nearly all actives have a fitted effect of over 65% in size
BAZ2B block: BAZ2B (human) inhibition; AlphaScreen BAZ2B-H3K14Ac peptide displacement; Potency, µM (highest dose often 114 µM), inactives show at the top dose activity change, negative = inhibition, usual class: inhibitors; 360,000 tested, 4.4% active; also: potency is read from the fitted curve at half-maximal effect; % is scaled to controls: 0 for no effect and ±100 for the full control effect; nearly all actives have a fitted effect of over 60% in size
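Protein-peptide AlphaScreen: BAZ2B 50 nM, b-H3K14Ac 50 nM, 1x PBS pH 7.4 + 0.01% Tween-20. Preincubation 30 min RT; cpd 30 min RT (top 110 uM); beads 20 min RT, light-protected.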
HP1b chromo inh: inhibitors of HP1-beta chromodomain binding to methylated histone tails. AID 540317. P83916. 390,000 tested, 0.56% active. Potency, µM (series often up to 114 µM), for the others: at the highest dose activity change, negative = inhibition, hits mostly inhibitors. AlphaScreen HP1-beta / biotin-H3K9me3 peptide binding; also: potency is read from the fitted curve at half-maximal effect; nearly all actives have a fitted effect of over 70% in size
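Compound inhibition of the preformed complex between 50 nM HP1-beta and 50 nM biotinylated H3K9me3 peptide was read by AlphaScreen. Buffer was PBS pH 7.4 with 0.01% Tween-20. Incubations ran 30 min at room temperature, with 10 ug/mL donor/acceptor beads.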
G9a block: G9a (human) methyltransferase inhibition. G9a H3K9 monomethylation, AlphaScreen, 2 h. Potency, µM (highest dose often 102 µM), without a hit: at the highest dose activity, negative = inhibition, usual class: inhibitors. 350,000 tested, 8.8% active. AID 504332; also: potency is read from the fitted curve at half-maximal effect; % is scaled to controls: 0 for no effect and ±100 for the full control effect; nearly all actives have a fitted effect of over 75% in size
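Methyltransferase reactions run at room temperature for 2 h (20 nM enzyme, 500 nM biotin-H3K9 peptide, 20 uM SAM) after a 15 min compound preincubation; product detected by AlphaScreen beads and anti-H3K9me1 antibody.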
PI5P4Ka inh: inhibitors of human PI5P4K alpha; P48426; AID 652105; PI5P4Kalpha enzyme, ADP-Glo luminescence, 60 min; active compounds read low; 330,000 tested, 1.2% active; max response, %; active = max response of -50% or lower; inconclusive = between -30% and -50%; inactive = -30% or higher; also: value at the top dose of about 77 µM; % is scaled to controls: 0 for no effect and ±100 for the full control effect
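Single end-point luminescence (ADP-Glo) quantified ADP from PI5P4Kalpha turnover; ATP 5 microM final, 1 h at RT, 0.1% CHAPS and 0.28 mM EGTA in HEPES pH 7.4.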
An asterisk follows results filed as active; u = inconclusive; x = not tested or not shown; [ ] = dose if it differs, or a comment. Unless noted, calls follow the shape of the dose curve; as a rule, active = well fitted curve in the direction sought with a large enough effect; inconclusive = small, poorly fitted or top-dose-only effect, or another doubt; inactive = no such curve, though single readings can be large; an effect the other way counts as inactive or inconclusive.

SMILES	JMJD2A Tudor	PLK1 PBD inh	BAZ2B block	HP1b chromo inh	G9a block	PI5P4Ka inh
COc1ccc(NC2CCCN(C(=O)CSc3ccccn3)C2)cc1OC (configuration not stated)	-22%	24µM*	0%	21%	89%	1
CCCN1C/C(=C/c2ccc3c(c2)OCO3)C(=O)/C(=C/c2ccc3c(c2)OCO3)C1	22µM*	-23%	50µM*	u	u	-22
COc1ccc(C(=O)C(CCCCC(CN(C)C)C(=O)c2ccc(OC)cc2)CN(C)C)cc1 (configuration not stated)	-8%	0%	0%[57.1 µM]	27%	u	-3
O=C1CCSc2ccc(Cl)cc2N1Cc1ccccc1	1%	-1%	4%	44%	-12%[2.33 µM]	4
CCOc1ccc(C(C)C)cc1S(=O)(=O)Nc1cccc(-c2ccc(N3CCOCC3)nn2)c1	-11%	x	-1%	24%[57 µM]	3%[59 µM]	x
CCn1c(SCC(=O)c2ccccc2)nc2sc3c(c2c1=O)CCN(C)C3	u	-27%	-39%	-38%	25µM*	-12
CC(C)C(NC(=O)OCc1ccccc1)C(=O)OCC(=O)NCc1ccco1 (configuration not stated)	56µM*	-15%	50µM*	-16%	-21%[59 µM]	u
Cc1[nH]c2ccccc2c1N=Nc1ccccc1F	45µM*	4%	40µM*	u	40µM*	16
CN1CCC(NC(=S)Nc2cccc([N+](=O)[O-])c2)CC1	-13%	-20%	-20%	6%	45µM*	-17
C=CCn1c(=S)[nH]c2scc(-c3ccc(C)o3)c2c1=O	u	u	-1%	-11%	50µM*	u
COc1ccccc1N1CCN(C(=O)C2CCN(S(=O)(=O)Cc3ccccc3)CC2)CC1	18%	x	20%	71%	-7%[59 µM]	x
O=C(c1c(F)c(F)c(F)c(F)c1F)N1CCc2ccccc21	56µM*	24µM*	x	-13%	x	-7
CN(C)S(=O)(=O)c1ccc(/C(O)=C2/C(=O)C(=O)N(Cc3cccnc3)C2c2ccncc2)cc1 (configuration not stated)	-23%	-10%	-4%	20%	16µM*	-1
COC(=O)c1ccccc1NC(=O)c1noc2c1CCCC2	26%	-6%	7%	61%	7%[12.7 µM]	x
CCC1CCc2c(sc(NC(=O)c3cnccn3)c2C(N)=O)C1 (configuration not stated)	u	3µM*	-36%	u	3.5µM*	-25
CC(=O)NS(=O)(=O)c1ccc(NC(=O)CSc2ccc(Cl)cc2)cc1	-2%	u	-15%	33%	-30%	2
CCc1nc2ccc(C(=O)NCCOc3ccc(OC)cc3)cn2c1N(CC)CCN(C)C	x	2%	x	x	x	5
O=C(Nc1ccccc1N1CCCC1)c1ccccc1Cl	-21%	-11%	u	24%	40µM*	2
COC(=O)c1ccc2c(c1)N(CC(=O)Nc1ccc(C)cc1Cl)C(=O)c1ccccc1S2	-22%	x	0%	12%[57 µM]	2%[59 µM]	x
O=c1c(-c2ccc(F)cc2)nc2cnc(Oc3cccc(Cl)c3)nc2n1C[C@H]1CCCO1	x	x	x	x	0%[0.501 µM]	x
Cc1ccc(CN(C)C(=O)COC(=O)CSc2cc(C)c3ccccc3n2)cc1	-7%	-6%	-2%	33%	0%[12.7 µM]	5
CCNC(=O)c1ccccc1-c1nc(-c2ccccc2OC)no1	4%	2%	-2%	46%	-9%	-8
Cc1ccc(-c2[nH]nc(N)c2N=Nc2ccccc2C)cc1	25µM*	0%	u	u	u	20
CCCCC1Cc2[nH][nH]c(=O)c2C(c2ccc(Cl)cc2)O1 (configuration not stated)	x	u	x	x	x	-6
C[C@@H](Oc1ccc(Oc2cnc3ccc(Cl)cc3n2)cc1)C(=O)O	x	x	x	x	0%[12.7 µM]	x
Cc1ccc(-c2nn3c(-c4ccco4)nnc3c3ccccc23)cc1S(=O)(=O)NCC1CCCO1 (configuration not stated)	-21%[57.1 µM]	-29%	-25%	8%	20µM*	-2
COc1ccc(C(=O)N(Cc2ccco2)Cc2cccs2)cc1	-28%	x	x	51%	x	x
Clc1ccc(C2=NNC(=NCc3ccccc3)SC2)cc1	u	u	u	-3%	-45%	u
